PubChem BioAssay (Tox21)
Values joined by “and” are separate entries in the source; they are usually repeats but may differ in a detail not shown here. Equal entries are not always repeated. Records with an inconclusive call do not appear. Active and inactive are the calls of the source. Unless noted, calls come from the whole dose curve; as a rule, active = well fitted curve in the direction sought with a large enough effect in the repeat runs; inconclusive = weak or mixed curves; inactive = no such curve, though single readings can be large; an effect the other way counts as inactive or inconclusive.

Legend:
[1] = qHTS assay to identify small molecule that activate the aryl hydrocarbon receptor (AhR) signaling pathway - cell viability counter screen (AID 743086);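 note: HepG2 liver cells carrying the AhR DRE luciferase reporter; series mostly up to about 70 µM; nearly all actives have a fitted effect of over 45% in size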
Summary of the method: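 HepG2-AhR-luc (HG2L7.5c1) cells, 4000/well, were preincubated 5 h at 37C, exposed to compound in qHTS format for 24 hr at 37C, then given CellTiter-Fluor for 30 min; viability was read as fluorescence in the reporter wells.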

[2] = target: Peroxisome proliferator-activated receptor gamma (Homo sapiens) (UniProt P37231); test: qHTS assay to identify small molecule agonists of the peroxisome proliferator-activated receptor gamma (PPARg) signaling pathway (AID 743094; active = well fitted activation curve with a large enough effect in the signal ratio in the repeat runs, not every such curve was filed as active; the % refers to the signal ratio)
Summary of the method: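 Agonist activity was taken from a beta-lactamase reporter (FRET substrate, 1 h at room temperature) in HEK293H cells carrying a PPARg UAS-bla construct. Compounds in DMSO were incubated 17 h at 37C after a 5 h cell pre-incubation.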

[3] = target: Peroxisome proliferator-activated receptor gamma (Homo sapiens) (UniProt P37231); test: qHTS assay to identify small molecule antagonists of the peroxisome proliferator-activated receptor gamma (PPARg) signaling pathway (AID 743191; calls by dose curve; note: series mostly up to about 63 µM; nearly all actives have a fitted effect of over 30% in size)
Summary of the method: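 GeneBLAzer PPARg UAS-bla HEK293H cells carrying a UAS-driven beta-lactamase reporter were plated at 3000 cells/well, preincubated 5 h at 37C, then given compound for 17 h at 37C; LiveBLAzer B/G FRET substrate was read after 1 h at room temperature.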

[4] = qHTS assay to identify small molecule antagonists of the peroxisome proliferator-activated receptor gamma (PPARg) signaling pathway - cell viability counter screen (AID 743194); note: nearly all actives have a fitted effect of over 55% in size
Summary of the method: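 PPARg-UAS-bla HEK293H cells were plated, rested 5 h at 37 C, then treated with compounds plus rosiglitazone (50 nM final) for 17 h at 37 C; viability was then read by CellTiter-Glo luminescence after 30 min at room temperature.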

[5] = qHTS assay for small molecule agonists of the antioxidant response element (ARE) signaling pathway (AID 743202; active = well fitted activation curve with a large enough effect in the signal ratio in the repeat runs, not every such curve was filed as active; the % refers to the signal ratio; note: potency is the fitted concentration of half-maximal effect)
Summary of the method: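 Steps: seed ARE-bla HepG2 cells (2,000/well); incubate 5 h at 37 C; add compounds by pin tool; incubate 16 h at 37 C; add FRET substrate; read fluorescence after 2 h at RT.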

[6] = qHTS assay for small molecule agonists of the antioxidant response element (ARE) signaling pathway - cell viability counter screen (AID 743203; calls by dose curve; note: nearly all actives have a fitted effect of over 55% in size)
Summary of the method: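 Viability counter screen: CellTiter-Glo luminescence, read after 30 min at room temperature, in ARE-bla HepG2 wells. Compound exposure lasted 16 h at 37C/5% CO2, following a 5 h pre-incubation of the cells after plating.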

[7] = qHTS assay for small molecule activators of the heat shock response signaling pathway - cell viability counter screen (AID 743209); note: nearly all actives have a fitted effect of over 50% in size
Summary of the method: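 Cytotoxicity counter screen run in the same wells as the heat-shock bla reporter assay: HeLa HSE-bla cells, 5 h compound exposure at 37 C, viability read by CellTiter-Glo luminescence.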

[8] = qHTS assay to identify small molecule agonists of the peroxisome proliferator-activated receptor delta (PPARd) signaling pathway - cell viability counter screen (AID 743211); note: nearly all actives have a fitted effect of over 55% in size
Summary of the method: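 PPARd-bla HEK293H cells (UAS-beta-lactamase reporter) were treated with compounds for 17 h at 37 C. Viability was then read in the same wells by CellTiter-Glo luminescence after 30 min at room temperature.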

[9] = target: Peroxisome proliferator-activated receptor delta (Homo sapiens) (UniProt Q03181); test: qHTS assay to identify small molecule agonists of the peroxisome proliferator-activated receptor delta (PPARd) signaling pathway (AID 743212; calls by dose curve)
Summary of the method: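 Cells expressing a UAS-driven beta-lactamase reporter (PPARd-bla HEK293H) were given test compounds after a 5 h settle and kept at 37 C. Reporter activity was then measured as FRET fluorescence using LiveBLAzer B/G substrate.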

[10] = qHTS assay to identify small molecule antagonists of the peroxisome proliferator-activated receptor delta (PPARd) signaling pathway - cell viability counter screen (AID 743213); note: nearly all actives have a fitted effect of over 50% in size
Summary of the method: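 PPARd-bla HEK293H cells (3000/well) got compound plus 300 nM L165041 agonist for 17 h at 37 C. Viability in the same wells came from CellTiter-Glo luminescence after 30 min at room temperature.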

[11] = target: Peroxisome proliferator-activated receptor delta (Homo sapiens) (UniProt Q03181); test: qHTS assay to identify small molecule antagonists of the peroxisome proliferator-activated receptor delta (PPARd) signaling pathway (AID 743215; active = well fitted inhibition curve with a large enough effect in the signal ratio in the repeat runs, not every such curve was filed as active; the % refers to the signal ratio;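 note: cells stimulated with agonist L165041 at 300 nM final during compound exposure; series mostly up to about 62 µM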)
Summary of the method: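 Agonist L165041 (300 nM final) added with compound to PPARd-bla HEK293H UAS-bla reporter cells; 17 h incubation at 37 C. Read-out: LiveBLAzer FRET substrate, 2 h at room temperature, fluorescence intensity.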

[12] = qHTS assay to identify small molecule antagonists of the farnesoid-X-receptor (FXR) signaling pathway - cell viability counter screen (AID 743221; active = well fitted cell-killing curve with a large enough effect in the repeat runs, not every such curve was filed as active; note: nearly all actives have a fitted effect of over 50% in size)
Summary of the method: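 FXR-UAS-bla HEK 293T cells were treated with test compounds plus chenodeoxycholic acid (50 uM final) for 16 h at 37 C. Cell viability in the same wells was then read as CellTiter-Glo luminescence after 30 min at room temperature.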

[13] = target: Vitamin D3 receptor (Homo sapiens) (UniProt P11473); test: qHTS assay to identify small molecule agonists of the vitamin D receptor (VDR) signaling pathway (AID 743222; calls by dose curve)
Summary of the method: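 Agonist mode, beta-lactamase reporter: fluorescence from LiveBLAzer B/G FRET substrate (2 h, room temperature) read after 16 h compound treatment at 37 C of VDR-bla cells, which were pre-incubated 4 h after seeding.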

[14] = target: Vitamin D3 receptor (Homo sapiens) (UniProt P11473); test: qHTS assay to identify small molecule antagonists of the vitamin D receptor (VDR) signaling pathway (AID 743223; active = well fitted inhibition curve with a large enough effect in the signal ratio in the repeat runs, not every such curve was filed as active; the % refers to the signal ratio)
Summary of the method: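 VDR-bla cells were plated, incubated 4 h at 37C, then given compound and 1alpha,25-dihydroxyvitamin D3 (3 nM final). After 16 h at 37C, LiveBLAzer B/G FRET substrate was added for 2 h at room temperature and fluorescence read.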

[15] = qHTS assay to identify small molecule agonists of the vitamin D receptor (VDR) signaling pathway - cell viability counter screen (AID 743224); note: series mostly up to about 63 µM; nearly all actives have a fitted effect of over 50% in size
Summary of the method: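 Counter screen run in the same wells as the VDR-bla reporter assay: CellTiter-Glo luminescence, 30 min at room temperature, after 16 h compound treatment at 37C of cells pre-plated for 4 h.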

[16] = qHTS assay for small molecule activators of the heat shock response signaling pathway (AID 743210; active = well fitted activation curve with a large enough effect in the signal ratio in the repeat runs, with a control signal flat, not every such curve was filed as active; the % refers to the signal ratio;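 note: HeLa cells with beta-lactamase reporter driven by heat shock elements; series mostly up to about 63 µM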)
Summary of the method: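 Activation of heat shock element-controlled beta-lactamase expression is measured in HeLa cells by LiveBLAzer FRET fluorescence, with compound exposure lasting 5 h at 37 C and substrate loading 2.5 h at room temperature.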

[17] = qHTS assay to identify small molecule agonists of the farnesoid-X-receptor (FXR) signaling pathway - cell viability counter screen (AID 743218); note: nearly all actives have a fitted effect of over 45% in size
Summary of the method: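 Viability counter screen in the same wells: CellTiter-Glo luminescence, 30 min room-temperature incubation, measured after the beta-lactamase read. Cells were GeneBLAzer FXR-UAS-bla HEK 293T, compound-treated 16 h at 37C.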

[18] = qHTS assay to identify small molecule antagonists of the vitamin D receptor (VDR) signaling pathway - cell viability counter screen (AID 743225); note: nearly all actives have a fitted effect of over 50% in size
Summary of the method: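 VDR-bla HEK 293T cells, 4 h pre-incubation at 37C, then compound plus 1-alpha,25-dihydroxyvitamin D3 (3 nM final) for 16 h. After the beta-lactamase FRET read, CellTiter-Glo was added to the same wells; luminescence after 30 min at room temperature.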

[19] = target: Bile acid receptor (Homo sapiens) (UniProt Q96RI1); test: qHTS assay to identify small molecule antagonists of the farnesoid-X-receptor (FXR) signaling pathway (AID 743217; active = well fitted inhibition curve with a large enough effect in the signal ratio in the repeat runs, not every such curve was filed as active; the % refers to the signal ratio)
Summary of the method: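 Antagonist mode: chenodeoxycholic acid at 50 uM final stimulates a UAS-driven beta-lactamase reporter in HEK 293T FXR-bla cells during 16 h, 37C compound exposure. Read-out is FRET substrate fluorescence after 2 h at room temperature.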

[20] = target: Bile acid receptor (Homo sapiens) (UniProt Q96RI1); test: qHTS assay to identify small molecule agonists of the farnesoid-X-receptor (FXR) signaling pathway (AID 743220; active = well fitted activation curve with a large enough effect in the signal ratio in the repeat runs, not every such curve was filed as active; the % refers to the signal ratio)
Summary of the method: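 FXR-UAS-bla HEK 293T cells carrying a UAS-driven beta-lactamase reporter were plated for 5 h at 37C/5% CO2, then exposed to DMSO-dissolved Tox21 10K compounds for 16 h at 37C. A LiveBLAzer B/G FRET substrate was loaded for 2 h at room temperature before fluorescence reading.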
% is set by controls: 0 for no effect and ±100 for the full control effect.

Chain of Peroxisome proliferator-activated receptor delta (Homo sapiens) (Q03181 whole entry, looked up): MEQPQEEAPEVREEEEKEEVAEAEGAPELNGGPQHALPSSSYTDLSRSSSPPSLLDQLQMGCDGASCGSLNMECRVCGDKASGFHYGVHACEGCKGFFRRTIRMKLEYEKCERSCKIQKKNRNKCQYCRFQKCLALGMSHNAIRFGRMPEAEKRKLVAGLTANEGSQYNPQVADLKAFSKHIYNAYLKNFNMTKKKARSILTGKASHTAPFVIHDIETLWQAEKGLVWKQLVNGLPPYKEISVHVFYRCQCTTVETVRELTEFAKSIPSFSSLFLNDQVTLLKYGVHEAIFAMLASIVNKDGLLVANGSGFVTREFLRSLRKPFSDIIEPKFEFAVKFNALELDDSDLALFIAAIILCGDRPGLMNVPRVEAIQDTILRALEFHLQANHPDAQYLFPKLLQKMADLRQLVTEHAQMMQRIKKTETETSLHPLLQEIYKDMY
Chain of Vitamin D3 receptor (Homo sapiens) (P11473 whole entry, looked up): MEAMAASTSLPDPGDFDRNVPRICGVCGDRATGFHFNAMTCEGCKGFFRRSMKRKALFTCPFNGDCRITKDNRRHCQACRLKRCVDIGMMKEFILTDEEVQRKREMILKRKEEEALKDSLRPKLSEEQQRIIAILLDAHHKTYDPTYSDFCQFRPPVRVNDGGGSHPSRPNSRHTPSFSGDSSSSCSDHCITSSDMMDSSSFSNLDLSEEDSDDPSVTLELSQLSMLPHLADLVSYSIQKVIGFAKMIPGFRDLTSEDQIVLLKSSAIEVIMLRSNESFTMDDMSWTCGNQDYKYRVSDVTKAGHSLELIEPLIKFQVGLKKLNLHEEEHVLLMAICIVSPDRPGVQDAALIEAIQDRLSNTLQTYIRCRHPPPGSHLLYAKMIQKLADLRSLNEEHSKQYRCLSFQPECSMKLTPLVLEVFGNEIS
Chain of Bile acid receptor (Homo sapiens) (Q96RI1 whole entry, looked up): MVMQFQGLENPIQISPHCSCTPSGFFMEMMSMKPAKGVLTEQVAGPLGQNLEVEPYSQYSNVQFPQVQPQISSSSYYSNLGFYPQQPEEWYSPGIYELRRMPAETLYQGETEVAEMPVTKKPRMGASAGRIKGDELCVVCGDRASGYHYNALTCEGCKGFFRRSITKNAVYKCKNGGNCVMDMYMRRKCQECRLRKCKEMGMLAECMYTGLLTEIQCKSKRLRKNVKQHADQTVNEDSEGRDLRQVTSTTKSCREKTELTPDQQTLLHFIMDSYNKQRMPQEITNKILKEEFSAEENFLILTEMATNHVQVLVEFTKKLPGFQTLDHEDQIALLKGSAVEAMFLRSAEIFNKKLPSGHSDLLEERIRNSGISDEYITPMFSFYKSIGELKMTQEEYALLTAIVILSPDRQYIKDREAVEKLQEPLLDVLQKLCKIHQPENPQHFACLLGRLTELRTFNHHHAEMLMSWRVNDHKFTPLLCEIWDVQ
Chain of Peroxisome proliferator-activated receptor gamma (Homo sapiens) (P37231 whole entry, looked up): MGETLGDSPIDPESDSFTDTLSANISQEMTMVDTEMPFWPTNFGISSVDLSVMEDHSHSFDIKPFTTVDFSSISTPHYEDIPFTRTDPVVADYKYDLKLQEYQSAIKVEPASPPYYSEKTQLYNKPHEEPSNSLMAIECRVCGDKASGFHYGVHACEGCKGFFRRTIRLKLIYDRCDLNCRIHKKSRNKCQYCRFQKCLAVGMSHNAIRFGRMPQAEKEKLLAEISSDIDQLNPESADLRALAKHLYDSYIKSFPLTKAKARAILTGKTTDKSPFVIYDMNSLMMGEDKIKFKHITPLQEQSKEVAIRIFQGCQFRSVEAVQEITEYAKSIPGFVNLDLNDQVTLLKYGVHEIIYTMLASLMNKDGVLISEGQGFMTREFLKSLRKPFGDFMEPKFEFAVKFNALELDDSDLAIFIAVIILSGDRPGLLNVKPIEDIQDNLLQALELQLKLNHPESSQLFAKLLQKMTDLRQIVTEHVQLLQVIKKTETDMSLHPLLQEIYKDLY

BrCCBr
inactive: outcome [1] | outcome [2] | Potency [3] | outcome [4] | Potency [5] | outcome [6] | outcome [7] | outcome [8] | outcome [9] | outcome [10] | Potency [11] | outcome [12] | outcome [13] | outcome [14] | outcome [15]

c1ccc(OP(Oc2ccccc2)Oc2ccccc2)cc1
inactive: outcome [1] | outcome [2] | Potency [3] | outcome [4] | Potency [5] | outcome [6] | outcome [7] | outcome [16] | outcome [8] | outcome [10] | outcome [17] | outcome [12] | outcome [13] | outcome [14] | outcome [15] | outcome [18]

CC(C#N)CCC#N (stereo not given)
inactive: outcome [1] | outcome [2] | Potency [3] | outcome [4] | Potency [5] | outcome [6] | outcome [7] | outcome [16] | outcome [8] | outcome [9] | outcome [10] | Potency [11] | outcome [17] | outcome [12] | outcome [13] | outcome [14] | outcome [15] | outcome [18]

Nc1ccccc1C(=O)O
inactive: outcome [1] | outcome [2] | Potency [3] | outcome [4] | Potency [5] | outcome [6] | outcome [7] | outcome [16] | outcome [8] | outcome [10] | outcome [19] | outcome [20] | outcome [12] | outcome [13] | outcome [14] | outcome [15] | outcome [18]

CCC[CH2][Sn]([Cl])([Cl])[Cl]
active: Potency [5] 1.1 µM and 2.43 µM
inactive: outcome [1] | outcome [2] | Potency [3] | outcome [4] | outcome [6] | outcome [7] | outcome [8] | outcome [9] | outcome [10] | Potency [11] | outcome [19] | outcome [20] | outcome [12] | outcome [15] | outcome [18]

NCCc1ccc(O)cc1
inactive: outcome [1] | outcome [2] | Potency [3] | outcome [4] | Potency [5] | outcome [6] | outcome [7] | outcome [8] | outcome [9] | outcome [10] | Potency [11] | outcome [17] | outcome [12] | outcome [15]

CCOC(=O)c1ccccc1C(=O)OCC
inactive: outcome [1] | outcome [2] | Potency [3] | outcome [4] | Potency [5] | outcome [6] | outcome [7] | outcome [16] | outcome [8] | outcome [9] | outcome [10] | Potency [11] | outcome [12] | outcome [13] | outcome [14] | outcome [15]

Nc1ccc(Cc2ccc(N)cc2)cc1
inactive: outcome [1] | outcome [2] | Potency [3] | outcome [4] | Potency [5] | outcome [6] | outcome [16] | outcome [8] | outcome [9] | outcome [10] | Potency [11] | outcome [19] | outcome [20] | outcome [12] | outcome [13] | outcome [14] | outcome [15] | outcome [18]

O=C(O)c1ccccn1
inactive: outcome [1] | outcome [2] | Potency [3] | outcome [4] | Potency [5] | outcome [6] | outcome [7] | outcome [16] | outcome [8] | outcome [10] | outcome [12] | outcome [15] | outcome [18]

C=C(C)CCl
inactive: outcome [1] | outcome [2] | ratio activity, negative = inhibition [3] -4.46% [at 5.95 µM] | outcome [4] | Potency [5] | outcome [6] | outcome [7] | outcome [16] | outcome [8] | outcome [9] | outcome [10] | Potency [11] | outcome [19] | outcome [17] | outcome [20] | outcome [12] | outcome [13] | outcome [14] | outcome [15] | outcome [18]

COCCl
inactive: outcome [1] | outcome [2] | Potency [3] | outcome [4] | Potency [5] | outcome [6] | outcome [7] | outcome [16] | outcome [8] | outcome [9] | outcome [10] | Potency [11] | outcome [19] | outcome [17] | outcome [20] | outcome [12] | outcome [13] | outcome [14] | outcome [15] | outcome [18]

OC(O)C(Cl)(Cl)Cl
inactive: outcome [1] | outcome [2] | Potency [3] | outcome [4] | Potency [5] | outcome [6] | outcome [7] | outcome [8] | outcome [9] | outcome [10] | Potency [11] | outcome [19] | outcome [17] | outcome [20] | outcome [12] | outcome [15] | outcome [18]

CC(C)OC(=O)Nc1ccccc1
inactive: outcome [1] | outcome [2] | Potency [3] | outcome [4] | Potency [5] | outcome [6] | outcome [7] | outcome [8] | outcome [10] | outcome [17] | outcome [12] | outcome [13] | outcome [14] | outcome [15] | outcome [18]

CCCN(CCC)N=O
inactive: outcome [1] | outcome [2] | Potency [3] | outcome [4] | Potency [5] | outcome [6] | outcome [7] | outcome [8] | outcome [9] | outcome [10] | Potency [11] | outcome [17] | outcome [12] | outcome [13] | outcome [14] | outcome [15]

COP(N)(=O)SC (stereo not given)
inactive: outcome [1] | outcome [2] | Potency [3] | outcome [4] | Potency [5] | outcome [6] | outcome [7] | outcome [16] | outcome [8] | outcome [9] | outcome [10] | Potency [11] | outcome [19] | outcome [20] | outcome [12] | outcome [13] | outcome [14] | outcome [15] | outcome [18]

CC(C)N1C(=O)c2ccccc2NS1(=O)=O
inactive: outcome [1] | outcome [2] | Potency [3] | outcome [4] | Potency [5] | outcome [6] | outcome [16] | outcome [8] | outcome [9] | outcome [10] | Potency [11] | outcome [17] | outcome [12] | outcome [13] | outcome [15]

CCC[N+](=O)[O-]
inactive: outcome [1] | outcome [2] | Potency [3] | outcome [4] | Potency [5] | outcome [6] | outcome [7] | outcome [16] | outcome [8] | outcome [9] | outcome [10] | Potency [11] | outcome [19] | outcome [17] | outcome [20] | outcome [12] | outcome [13] | outcome [14] | outcome [15] | outcome [18]
